# The whole screen tested about 6,700 compounds, of which about 20 (0.3%) were called active. This is one part of a sample in which actives are shown more often than they occur. Values without a mark were called inactive.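 How the source made its calls: active means mean percent activation in the counterscreen above 29.09%; inactive means the rest.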
# Molecular target: Glucose-dependent insulinotropic receptor (Homo sapiens) (UniProt Q8TDV5)
# Experiment: off-target GPR119 activation – cell-based, PathHunter beta-arrestin, luminescence, triplicate, counter-screen for GPR151 activator project (AID 1508611);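 further: counterscreen on off-target GPR119 to flag nonselective hits from the GPR151 activator screen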
# Settings: GPR119 PathHunter beta-arrestin cells, 90 min, at 11.2 µM, active compounds read high, 0 = compound-well median, 100 = enzyme-acceptor control
# Chain of Glucose-dependent insulinotropic receptor (Homo sapiens) (Q8TDV5 whole entry, looked up): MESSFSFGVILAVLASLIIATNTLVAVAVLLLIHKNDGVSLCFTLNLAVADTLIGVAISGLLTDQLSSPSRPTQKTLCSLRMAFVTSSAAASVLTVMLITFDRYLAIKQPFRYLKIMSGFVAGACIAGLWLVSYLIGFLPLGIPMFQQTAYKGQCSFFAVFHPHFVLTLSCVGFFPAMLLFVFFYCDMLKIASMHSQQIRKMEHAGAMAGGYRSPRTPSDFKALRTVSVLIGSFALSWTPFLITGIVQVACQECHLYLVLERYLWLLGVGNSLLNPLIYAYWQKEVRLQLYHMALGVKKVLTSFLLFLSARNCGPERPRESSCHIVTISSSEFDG
row,SMILES,activation [%]
1,O=C(CN1C(=O)c2ccccc2C1=O)NC(c1ccccc1)c1ccc(Br)cc1 (stereo unspecified),-12.4
2,CCOc1ccc(NC(=O)N2CCN(CC)CC2)cc1,6.5
3,Brc1cnc(NC2CCCCC2)nc1,4.03
4,COc1ccc(C(=O)Cc2cc3ccccc3oc2=O)c(OC)c1,-8.7
5,CN1CC(=O)N2CCN(C(=O)OCc3ccccc3)C[C@@H]2C1=O,1.78
6,CCN(CC)c1nc(Nc2ccccc2)nc(Nc2ccccc2)n1,5.68
7,COc1cc2nc(-c3cccc(C(C)=O)c3)nc(Nc3ccc(N4CCOCC4)cc3)c2cc1OC,1.25
8,CC(C)C(=O)NNS(=O)(=O)c1ccc([N+](=O)[O-])cc1,0.04
9,COc1ccccc1C1C(C(N)=O)=C(C)Nc2nc(CCCO)nn21 (stereo unspecified),-6.42
10,O=C(CN1C(=O)CCC1=O)Nc1ccc(S(=O)(=O)N2CCOCC2)cc1,9.75
11,COC(=O)CN1C=C(C(=O)OC)C(c2ccc(OC)c(O)c2)C(C(=O)OC)=C1,20.6
12,O=C(CN1C(=O)S/C(=C\c2ccc(Cl)s2)C1=O)Nc1ccccc1F,-11
13,CC(=O)Nc1nc(C(=O)Nc2nc(-c3sc(C)nc3C)cs2)cs1,13.5
14,Cc1ccc2cc(C#N)c(SCCO)nc2c1,-5.53
15,COc1cc(OC)cc(C(=O)Nc2ccc3c4c(cccc24)CC3)c1,9.11
16,COc1ccc(-c2cc(N)n(S(=O)(=O)c3ccccc3)n2)c(OC)c1,-9.92
17,COc1ccc([N+](=O)[O-])cc1NC(=O)C1CC(Cl)=CCC1C(=O)O (stereo unspecified),-0.8
18,CN(CC(=O)Nc1cccc2c1CCCC2)S(=O)(=O)c1ccc(Cl)cc1,-16
19,Cc1cc(Nc2ccc(F)cc2)n2cnnc2n1,-9.37
20,CCCCOc1ccccc1CNCC,0.16
21,C=CCNC(=O)C(=O)NCC1OCCCN1S(=O)(=O)c1ccccc1 (stereo unspecified),-6.88
22,O=C(Nc1ccc(NC(=O)c2cccc3c(Br)cccc23)cc1)c1ccco1,16.8
23,CC(=O)NC(CC(=O)O)c1ccc(F)cc1 (stereo unspecified),3.48

row,SMILES,activation [%]
1,CCN(CC)c1nc(Nc2cc(OC)c(OC)c(OC)c2)nc(N2CCOCC2)n1,-4.38
2,CCOC(=O)c1sc(NC(=O)CSc2ncccn2)c(C#N)c1C,2.97
3,COC(=O)NNC(=S)Nc1cc(S(=O)(=O)N(C)C)ccc1C,-12.9
4,CC(C)C(=O)NC(C)c1nnc2n1CCN(Cc1ccc3cccnc3c1)CC2 (stereo unspecified),6.65
5,COc1cc(C(C)=Nc2c(C)n(C)n(-c3ccccc3)c2=O)cc(O)c1OC,3.69
6,CC(=O)c1c(C)[nH]c(C(=O)N2CCN(c3ccc(Cl)cc3)CC2)c1C,2.38
7,CCOC(=O)c1cccc(NC(=O)CCCOc2ccc(OC)cc2)c1,-2.39
8,COCC(=O)Nc1c(I)c(C(=O)NCC(O)CO)c(I)c(C(=O)N(C)CC(O)CO)c1I (stereo unspecified),-9.51
9,Cc1ccc(NC(=O)CSc2nnc(-c3ccc(N)cc3)n2C)cc1Cl,5.44
10,CCOc1cc2c(cc1OCC)C(c1ccc3ccccc3c1)NCC2 (stereo unspecified),-1.89
11,COc1ccc(-c2nnc(SCCC#N)o2)cc1,-4.81
12,Cc1cc(CN(C)Cc2ccc(OCC(O)CN(C)Cc3ccccc3)cc2)n[nH]1 (stereo unspecified),-0.59
13,CC(C)(C)C1(O)CCN2C[C@H]3c4ccccc4CCc4cccc(c43)[C@@H]2C1 (stereo partly specified),2.66
14,COc1ccc(C2(C)NC(=O)N(CC(=O)Nc3ccc4ccccc4c3)C2=O)cc1 (stereo unspecified),5.1
15,COc1nc(Nc2ccccc2)nc(-c2c(C)noc2C)n1,-7.06
16,Cc1nnc(SCC(=O)NCc2ccccc2)s1,-8.49
17,O=C(O)COc1ccc(N2C(=O)C(=O)/C(=C(\O)c3ccccc3)C2c2ccc(Cl)cc2Cl)cc1 (stereo unspecified),1.15
18,O=S(=O)(c1ccc(F)cc1)N1CCN(CCCc2ccccc2)CC1,15.2
19,COc1cc(NC(=O)c2sc3ncnc(N4CCCCC4)c3c2C)cc(OC)c1OC,0.56
20,CCSc1nc2sccn2c(=O)c1C(=O)NC(Cc1ccccn1)C(F)(F)F (stereo unspecified),-3.52
21,O=C(CCc1nnc(CCCCc2ccccc2)o1)N1CCC(N2CCSCC2)CC1,0.58
22,COc1ccc(OC)c(S(=O)(=O)Oc2ccc(Cl)c3cccnc23)c1,14.7
23,CCOc1ccc(C(=O)Nc2nnc(CC)s2)cc1[N+](=O)[O-],-8.62

row,SMILES,activation [%]
1,CCOC(=O)Cc1coc(NC(=O)c2ccc(Cl)cc2)n1,16.4
2,COc1ccc(NC(=S)N2CCN(S(=O)(=O)c3ccc(F)cc3)CC2)c(OC)c1,-3.67
3,CCC(C)Nc1nc2c(c(=O)[nH]c(=O)n2C)n1CC(O)COC(C)C (stereo unspecified),-3.29
4,CSc1nc(N)nc2nc[nH]c12,-1.61
5,O=C(CC1C(=O)NCCN1Cc1ccc2ccccc2c1)NCCCn1cccn1 (stereo unspecified),1.24
6,O=[N+]([O-])c1ccc2ncnc(Nc3cccc(C(F)(F)F)c3)c2c1,9
7,CN(Cc1nc(-c2ccc3c(c2)OCO3)no1)C1CCCc2ccccc21 (stereo unspecified),0.92
8,Cc1ccccc1CC1(CO)CCCN(Cc2ccncc2)C1 (stereo unspecified),-3.82
9,NC(=O)C1CCN(C(=O)c2ccc(-c3ccccc3)cc2)CC1,-13.1
10,CCCCc1ccc(N=Cc2nc(-c3cccc4ccccc34)oc2O)cc1,-7.98
11,CCOC(=O)c1ccc2nc(NC(=O)CSc3nc4ccccc4[nH]3)sc2c1,6.61
12,CC(C)n1c(Nc2ccc3ncccc3c2)nc2c(NC3CC3)ncnc21,3.65
13,CC(=O)Cn1c(=O)c2c(nc3n2CCCN3c2ccc(Br)cc2)n(C)c1=O,8.64
14,O=C(COc1ccc(Br)cc1CO)NCC(F)(F)F,5.45
15,NC(=S)N/N=C/c1ccc([N+](=O)[O-])cc1,6.78
16,O=C(NCCOc1ccccc1)c1cnc(N2CCN(c3ccccn3)CC2)s1,1.31
17,Cc1cccc(NC(=O)CSc2nc3[nH]ncc3c(=O)[nH]2)c1,0.57
18,Cc1nc(-c2cccc(NC(=O)C3CC(=O)c4ccccc43)c2)cs1 (stereo unspecified),4.74
19,C=CCN1C(=O)CC(C(=O)OC)C12CCN(C1CCN(C(=O)OCC)CC1)CC2 (stereo unspecified),-5.11
20,COc1cccc(/C=C2/C(=O)NC(=O)N(c3ccccc3F)C2=O)c1,15.2
21,C=C(C)CSc1nc2sc3c(c2c(=O)n1-c1ccc(OC)cc1)CC(C)(C)OC3,13.8
22,COc1ccc(OC)c(/C=N/n2nnnc2N)c1,-3.22
23,COc1ccccc1NC(=O)NCc1nc(-c2ccc(OC)c(OC)c2)no1,-3.49

row,SMILES,activation [%]
1,O=CN1CCN(CCC(=O)Nc2ccccc2)CC1,-6.54
2,C/C(=N/N1CCN(Cc2ccc(C)cc2C)CC1)c1ccc([N+](=O)[O-])cc1,-0.84
3,Cc1ccc(N2C(=O)CC(N3CCN(Cc4ccc(Cl)cc4)CC3)C2=O)cc1Cl (stereo unspecified),6.82
4,CC(/C=N\NC(=O)CSc1nc(C)cc(C)n1)=C\c1ccccc1,-12.7
5,Cc1ccc(NC(=O)c2cccc(N(C)C)c2)cc1NC(=O)c1ccc(O)cc1,-0.12
6,O=C(CSc1ccc(F)cc1)Nc1cccc2ccccc12,-0.98
7,CCc1ccc(-c2ccc(C3CCC(CC)CC3)cc2)nc1 (stereo unspecified),-6.15
8,CCc1nnc2n1N(C(C)=O)C(c1ccc3c(c1)CCCC3)=C(C(C)=O)S2,3.36
9,COc1ccc(OC)c(NC(=S)Nc2ccccn2)c1,-19.3
10,Cn1c(=O)c2c(nc(SCC(=O)O)n2Cc2ccc(F)cc2)n(C)c1=O,-2.28
11,O=C(CCc1ccccc1)Nc1cccc(C(=O)N2CCOCC2)c1,-6.29
12,COc1ccc(Br)cc1C(=O)NCC1COc2ccccc2O1 (stereo unspecified),-9.64
13,O=C(COc1ccc([N+](=O)[O-])cc1)Nc1ccc2oc(-c3cccc(F)c3)nc2c1,-7.11
14,CCN1CCCC1CNc1nc(=S)[nH]c2ccccc12 (stereo unspecified),-5.74
15,CC(C)CNc1nc2c(c(=O)[nH]c(=O)n2C)n1CC(C)O (stereo unspecified),5.13
16,C[C@H]1Cc2c(COc3ccccc3)nc3c(c2CO1)CN(C(=O)NCc1ccco1)CC3,9.06
17,CCC1C(=O)NCCN1Cc1ccc2c(c1)CN(Cc1c[nH]c3ccccc13)CCO2 (stereo unspecified),-4.8
18,COc1ccc(-c2noc(N3CCC(C(=O)NCCCN4CCN(C)CC4)CC3)n2)cc1,3.82
19,C#CCOc1ccc(Br)cc1/C=C1\NC(=S)N(C)C1=O,-3.86
20,CCc1ccc(NS(=O)(=O)c2ccc(Cl)cc2)cc1,1.55
21,COc1ccc(C(=O)Nc2sc3c(c2C(N)=O)CCCC3)cc1,-10
22,Cc1cc(N2CCOCC2)ccc1C=C1C(=O)c2ccccc2C1=O,1.45
23,Cc1cnc(Nc2ccc(N3CCOCC3)cc2)nc1NCc1cccc(C(F)(F)F)c1,15.3

row,SMILES,activation [%]
1,COc1ccc(C(=O)Nc2ccc(S(=O)(=O)NC(C)C)cc2)cc1,13.4
2,CCOc1ccccc1-c1cc(C(=O)N2CCOCC2)c2ccccc2n1,-4.4
3,C=CCN(c1ccc(C(=O)Nc2ccc(OCc3ccccc3)cc2)cc1)S(C)(=O)=O,-10.1
4,O=C(NCc1nnc(SCC(=O)N2N=C(c3cccs3)CC2c2ccc(F)cc2)n1Cc1ccccc1)c1cccc(F)c1 (stereo unspecified),-10.8
5,CC(C)CCSc1nc2c(c(=O)n1Cc1ccco1)C1(CCCCC1)Cc1ccccc1-2,-4.2
6,CCOc1ccc(N2C(=O)C3C4c5ccccc5C(C(C)O)(c5ccccc54)C3C2=O)cc1 (stereo unspecified),-4.77
7,CC12CCC(C(=O)Nc3ncc(Cl)cc3Cl)(CC1=O)C2(C)C (stereo unspecified),-5.44
8,CCN(CC)S(=O)(=O)c1ccc(C)c(NS(=O)(=O)c2cccc(C#N)c2)c1,-6.36
9,c1ccc(-c2ccc(OCCCNCCN3CCOCC3)cc2)cc1,-6.67
10,CC(C)(C)OC(=O)N1CCC[C@H](Cn2cc(C(=O)O)nn2)C1,2
11,COCCN1C(=O)CC(CC(=O)NCc2nc3ccccc3[nH]2)(c2ccccc2C)C1=O (stereo unspecified),3.87
12,Cc1ccc(C2=NC(c3cc(Br)ccc3F)NC(c3cc(Cl)ccc3O)C2)cc1 (stereo unspecified),6.67
13,CCOc1ccc(/C=C2N=C(/C=C/c3cccc(Cl)c3Cl)OC\2=O)cc1,0.65
14,O=C(O)/C=C/c1ccccc1Cl,-5.81
15,Cc1[nH][nH]c(=O)c1C(c1ccc(-c2ccc(F)cc2[N+](=O)[O-])o1)c1c(C)[nH][nH]c1=O,9
16,COc1ccc(C=C(C#N)C#N)c(CSc2ccccn2)c1,14.8
17,O=C(Nc1cccc(N2CCC(NCc3ccon3)CC2)c1)c1cccnc1,18.2
18,CCN(CC)C(=O)C1CCCN(c2cccc(C(=O)NCCc3ccc(OC)cc3)n2)C1 (stereo unspecified),-12.6
19,O=C(COc1ccc(CO)cc1)Nc1ccc(Cl)c(Cl)c1,-3.53

# Reference: PubChem BioAssay AID1508611 (The Scripps Research Institute Molecular Screening Center, 2020)
